Bioassay records from PubChem BioAssay.
Most compounds without a hit are left out; they make up all but 8% or so of the library.
HT1080 IDH1KD tx: qHTS for induction of synthetic lethality in tumor cells producing 2HG: qHTS for the HT-1080-IDH1KD cell line; 360,000 compounds, 2% hits; HT-1080 IDH1 knockdown viability, ATP luminescence, 48 h; AID 686971, 2013; Potency, µM (highest dose often 46.1 µM), for the others: at the highest dose activity, negative = toxicity, hits mostly cytotoxic;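 note: 0% = DMSO wells and -100% = cell-free medium wells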
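Knockdown cells (IDH1KD HT-1080) received compounds 2 h after plating at 750 cells/well and were kept 48 h at 37 °C in 5% FBS RPMI. A CellTiter-Glo luminescence read gave % activity for curve fitting.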
HT1080NT lethal: qHTS for induction of synthetic lethality in tumor cells producing 2HG: qHTS for the HT-1080-NT fibrosarcoma cell line; HT-1080-NT fibrosarcoma viability, CellTiter-Glo ATP luminescence, 48 h; Potency, µM (titrated, usually from 46.1 µM), for the others: at the top dose activity, negative = less viability, usual class: cytotoxic; 360,000 compounds, 1.6% hits;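 note: NT is the 2HG producing partner of a matched IDH1 knockdown line; 0% = DMSO-treated cells and -100% = media-only wells without cells; nearly all actives have a fitted effect of over 55% in size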
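Fibrosarcoma NT cells, 750 per well in 5% FBS RPMI, were exposed to compound for 48 hours. Viability: CellTiter-Glo luminescence.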
MCF10A rerep: A quantitative high throughput screen for small molecules that induce DNA re-replication in MCF 10a normal breast cells. 350,000 compounds, 2.9% hits. AID 624296, 2012. MCF 10A DNA re-replication, Hoechst nuclear intensity, 48 h. Potency, µM (highest dose often 46.1 µM), without a hit: at the top dose activity, positive = re-replication, actives largely listed as activators; note: % of control where 0% means no effect; nearly all actives have a fitted effect of over 50% in size
KB-V1 cytotox: qHTS assay for MDR1-selective chemotherapeutics: Primary screen using the drug-selected MDR subline cells KB-V1; Potency, µM (doses to about 46.1 µM), usual class: cytotoxic; KB-V1 MDR cells viability, CellTiter-Glo, 72 h; 400,000 compounds, 3.4% hits; note: % is set by controls: 0 for no effect and ±100 for the full control effect; nearly all actives have a fitted effect of over 60% in size
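qHTS viability screen in drug-selected KB-V1 MDR cells: 72 h compound treatment at 37 degrees C, ATP luminescence end point.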
KB-3-1 cytotox: qHTS assay for MDR1-selective chemotherapeutics: Primary screen using the parental adenocarcinoma cell KB-3-1; KB-3-1 viability, CellTiter-Glo ATP luminescence, 72 h; Potency, µM (highest dose often 46.1 µM), most hits filed as cytotoxic; 400,000 compounds, 1.4% hits; AID 1347075, 2019; note: % is set by controls: 0 for no effect and ±100 for the full control effect; nearly all actives have a fitted effect of over 60% in size
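Parental KB-3-1 adenocarcinoma cells in phenol-red-free DMEM with 10% FBS were pin-treated with compounds at several concentrations, incubated 72 h at 37 °C, and viability read by CellTiter-Glo luminescence; concentration-effect curves were fitted after normalization.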
SW480 rerep: A quantitative high throughput screen for small molecules that induce DNA re-replication in SW480 colon adenocarcinoma cells. Potency, µM (titrated, usually from 46.1 µM), for the others: at the top dose re-replication activation, most hits filed as activators. AID 624297, 2012. 340,000 compounds, 1.8% hits. SW480 DNA re-replication, Hoechst DNA content imaging, 48 h; note: % of control where 0% means no effect; nearly all actives have a fitted effect of over 55% in size
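Compounds, transferred as 23 nL by pin tool, were incubated with cells for 48 hr; DNA content per nucleus was then quantified by Hoechst staining and fluorescence plate imaging.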
* marks the source's active call; other numbers are inactive results; i = inactive; ? = inconclusive; nt = not tested or not shown. Calls come from the whole dose curve; as a rule, active = well fitted curve in the direction sought with a large enough effect; inconclusive = small, poorly fitted or top-dose-only effect, or another doubt; inactive = no such curve, though single readings can be large; an effect the other way counts as inactive or inconclusive. Potency is the fitted concentration of half-maximal effect.

SMILES	HT1080 IDH1KD tx	HT1080NT lethal	MCF10A rerep	KB-V1 cytotox	KB-3-1 cytotox	SW480 rerep
O=C(CCC(=O)Nc1ccc(Cl)cc1Cl)N/N=C/c1ccc([N+](=O)[O-])o1	?	?	?	?	?	4.6µM*
N#CN=c1snc(-c2ccccc2)n1-c1ccc(Br)cc1	nt	nt	nt	i	?	nt
CC(C)(C)OC(=O)N[C@@H](CCCCNC(=O)OCc1ccccc1)c1nnc([C@H](CCCCNC(=O)OCc2ccccc2)NC(=O)OC(C)(C)C)o1	-4%	2%	1%	i	i	11%
O=C(Nc1ccccc1-c1nnc(SCc2ccc(Cl)cc2)o1)c1ccccc1	-6%	-2%	16%	?	i	-2%
Cc1ccc(C)c(N2CCN(C(=O)c3ccc(CS(=O)(=O)c4ccccc4C)o3)CC2)c1	10µM*	?	?	?	?	?
COc1ccc(C(=O)c2ccc(N(C)C)cc2)c(OC)c1	2.5µM*	3.5µM*	2.2µM*	?	5.6µM*	4.5µM*
COCc1cc(C)nc2sc(C(=O)Nc3ccc(C(C)=O)cc3)c(N)c12	nt	nt	nt	?	i	nt
COc1ccc(C[C@H]2CN3C(=NC[C@@H]3C(C)C)N2CCNC(=O)CCC2CCCCC2)cc1	-19%	-1%	?	i	i	?
O=C1OCCN1C(=O)[C@H]1[C@H](c2ccc(Cl)cc2)C(c2ccc(F)cc2)=NN1c1ccc(Br)cc1	?	-27%	?	i	i	21µM*
CCN1C(=O)CC(c2ccccc2)N(C2CCCC2)c2nc(Nc3ccc(C(=O)NC4CCN(C)CC4)cc3OC)ncc21 (centres undefined)	23µM*	?	?	?	18µM*	12%
COC(=O)c1sccc1NC(=O)c1csc(C)c1	?	-22%	-11%	16µM*	i	22%
O=C(Cc1ccccc1)Nc1ccc(NC(=O)c2cccs2)c(Cl)c1	13%	13%	-2%	21µM*	i	4%
O=C(Nc1nnc(-c2ccncc2)o1)c1ccc(Br)s1	?	-18%	?	?	21µM*	?
O=C(Cn1cc(/C=C\[N+](=O)[O-])c2ccccc21)Nc1ccccc1	3.7µM*	?	8.2µM*	?	?	?
COc1ccc(/C=C/c2c(-c3cccc(C)c3)oc3ccc(N4CCOCC4)cc23)cc1	0%	-3%	9.2µM*	i	i	6%
Cc1nc(N2CCCCC2C)c2c(C)c(C(=O)Nc3cccc(C(F)(F)F)c3)sc2n1 (centres undefined)	6%	4%	18µM*	?	i	27%
O=C(CN1CCOCC1)Nc1nc(-c2ccc3c(c2)CCN3S(=O)(=O)c2ccccc2)cs1	-15%	-27%	?	?	i	-4%
Clc1ccc(Oc2ncnc3oc(-c4ccccc4)cc23)cc1	7%	8%	5.8µM*	i	i	0%
O=C1c2ccc3c4c(ccc(c24)C(=O)N1c1cccc(O)c1)CC3	14%	3%	2%	i	i	10%
CCOC(=O)c1c(NC(=O)CCN2CCOCC2)sc2c1CC(C)(C)OC2	-6%	3%	?	16µM*	i	-2%
COCCNC(=O)CCn1c(=O)c2cc(OC)c(OC)cc2n(CC(=O)Nc2ccc(F)c(Cl)c2)c1=O	nt	nt	nt	i	i	nt
Cc1ccc(-c2cc(C(=O)N/N=C/c3ccoc3)c3ccccc3n2)cc1	?	-17%	?	i	i	?
CCN(Cc1ccccc1)C(=O)Cn1c(=O)n(-c2ccc(C)c(C)c2)c(=O)c2c(C)c(C)sc21	nt	nt	nt	?	i	nt
CCSc1nnc(NC(=O)[C@@H](NC(=O)c2cccc(C)c2)C(C)C)s1	8%	-4%	?	8.2µM*	i	13%
CCOC(=O)Cn1c(S(=O)(=O)Cc2ccccc2)nc2ccccc21	2%	6%	2%	i	i	23%
SMILES	HT1080 IDH1KD tx	HT1080NT lethal	MCF10A rerep	KB-V1 cytotox	KB-3-1 cytotox	SW480 rerep
C/C(=N\NC(=O)c1cccc2ccccc12)c1cccnc1	?	-28%	0%	i	i	0%
O=C(COc1cccc2c1CCN(Cc1ccc(Br)cc1)C2=O)NCc1ccco1	-2%	-5%	25%	2.6µM*	?	0%
Cc1cn2nc(N)c3ccccc3c2n1	-7%	-12%	-8%	i	i	-10%
COc1ncnc2c1ncn2CCCNCC(c1ccccc1)c1ccccc1	-8%	-15%	nt	i	i	nt
CCOC(=O)c1ccc(S(=O)(=O)N2CCN(c3nc(-c4cccs4)nc4ccccc34)CC2)cc1	nt	nt	nt	i	i	nt
COc1cccc(C2=NOC(C(=O)N3CCN(Cc4ccccc4)CC3)C2)c1OC (centres undefined)	1%	0%	0%	5.8µM*	i	3%
COc1ccc(-n2c(-c3ccc(C)cc3)cc3c2CC(C)(C)CC3=O)c(OC)c1	nt	nt	nt	i	i	nt
COc1ccc(N2CCN(C(=O)c3cccc(NC(=O)c4nsc5ccccc45)c3)CC2)cc1	nt	nt	nt	i	i	nt
CC(C)(C)C(=O)Nc1nnc(-c2ccncc2)o1	9%	15%	-3%	i	i	-4%
O=C(CCSc1nnc(-c2ccco2)o1)Nc1ccc(F)cc1	-2%	0%	16%	i	i	3%
O=C(O)CSc1ncnc2sc(-c3ccccc3)cc12	11%	14%	15%	i	i	-4%
Cc1cccc(-c2ccc(NC(=O)C3CCN(CC4CC4)CC3)cc2)c1	?	21µM*	?	i	i	?
CCN1CCC(N(Cc2ccc3c(c2)OCO3)C(=O)Nc2cc(Cl)ccc2C(=O)OC)CC1	nt	nt	nt	?	16µM*	nt
O=C(NCC1CCCO1)c1ccc(CS(=O)(=O)c2ccc(Cl)cc2)o1 (centres undefined)	5%	16%	24%	23µM*	i	-6%
Cc1sc2ccccc2[n+]1CCc1ccccc1	nt	nt	nt	i	i	nt
COc1cc(C2CC(=O)Oc3c2c(=O)n(C)c2ccccc32)cc(OC)c1OC (centres undefined)	8%	3%	6%	i	i	-32%
Cc1nc2n(c(=O)c1CCN1CCC(c3noc4cc(F)ccc34)CC1)CCC[C@H]2O	nt	nt	nt	i	i	nt
